aSyn UTR act: Activators via SNCA 5'UTR binding, MLPCN. activity score, % (tested at 7.5 µM), hits read low. alpha-synuclein 5'UTR reporter, activators screen. 300,000 compounds, 7.1% hits; in the data active = activity score below about -60%
Active calls of the source: *. The list is a sample of the results.

SMILES	aSyn UTR act
N#C/C(=C\c1cccnc1)c1nc2ccccc2[nH]1	-86*
O=C(Nc1cccc([N+](=O)[O-])c1)c1ccc2ccccc2c1O	-128*
CC(C)c1ccc2nc3sc(C(=O)N4CCc5ccccc5C4)c(N)c3cc2c1	-62*
CCCCOc1ccc(-c2nc(=S)[nH][nH]2)cc1	-65*
Cc1occc1C(=O)N=Nc1c(O)[nH]c2ccc(Br)cc12	-237*
CN1CCN(c2ccc(-c3ccnn3C(=O)Nc3cccc(C(F)(F)F)c3)cc2)CC1	-114*
CN(C)c1ccc(N=Nc2ccccc2C(=O)OCC(=O)NC2CCCC2)cc1	-112*
Cc1ccc(C(=O)NCCc2cccs2)cc1	73
CC(C)C(=O)Nc1ccc(-c2csc(-c3ccccc3)n2)cc1	-205*
COc1ccc(-c2cc3cc(OC)c(OC)cc3cn2)cc1OC	-140*
Cc1ccc(OCC(=O)NC2CCCC2)c(C)c1	-67*
Cc1ccc(/C=C\c2nccc3c2[nH]c2ccccc23)cc1	-125*
CCN1CCc2nc(NC(=O)c3ccc4c(c3)OCCO4)sc2C1	-83*
Cc1cc(-c2ccccc2)nc(N/N=C/c2ccco2)n1	-126*
CCN(CC)S(=O)(=O)c1ccc(N/N=C/c2cc(OC)ccc2O)nc1	87
Cc1cc2nnc(SCC(=O)NCc3ccco3)n2c2ccccc12	-184*
Cc1ccc(C(=O)CSc2nnc(C)s2)cc1	-85*
Nc1nc(-c2cc3ccccc3o2)cs1	-132*
CCCCc1ccc(-c2nc(-c3ccncc3)no2)cc1	91
CN(C)c1ccc(NC(=O)c2ccc([N+](=O)[O-])cc2Cl)cc1	-76*
COc1ccc(COc2cccc(C=O)c2)cc1	-69*
c1cnc2c(c1)ccc1cccnc12	85
CCCCNC(=O)c1cc(-c2ccc(OC)cc2)on1	-144*
Cc1ccc(-c2cc(C(=O)N/N=C/c3c(C)nn(-c4ccccc4)c3C)[nH]n2)cc1	66
COc1cc(C2=NOC(C(=O)NCc3ccc(F)cc3)C2)cc(OC)c1OC (stereo not drawn)	77
SMILES	aSyn UTR act
COc1ccc(-c2csc(-n3cccn3)n2)cc1	-153*
COCCCNc1nc(N)c([N+](=O)[O-])c(NCc2ccccc2)n1	57
Cc1ccc(C(=O)Nc2cccc(C(=O)O)c2)cc1	87
CN(C)c1ccc(N=Nc2ccc(S(N)(=O)=O)cc2)cc1	-96*
Cc1cc2c(C)nc(N/N=C/c3ccc(F)cc3)nc2o1	-72*
Cc1c(OCC(F)(F)F)ccnc1CSc1nc2ccccc2[nH]1	-142*
CN(Cc1ccsc1)C(=O)Cn1cc(Br)ccc1=O	-97*
O=C(Cc1cccs1)Nc1nnc(-c2ccccc2)s1	-211*
Cc1ccc(N2CSC3=C(C#N)C(c4cccs4)CC(=O)N3C2)cc1 (stereo not drawn)	-131*
COc1ccc(C(=O)Nc2ccccc2C(=O)Nc2ccccc2C(=O)O)cc1	-98*
Cc1nc(SCCC(=O)O)c2cc(-c3ccccc3)sc2n1	67
COc1cccc(C(=O)NCCSc2ccc(F)cc2)c1	-157*
COC(=O)c1cnc(SCC(=O)c2ccccc2)n1C	-94*
COc1cccc(-c2nnn(CC(C)=O)n2)c1	-122*
c1ccc2c(CCNc3ncnc4nc[nH]c34)c[nH]c2c1	-73*
CC1=NN(c2ccccc2)C(=O)C1N=Nc1cccc(O)c1 (stereo not drawn)	-138*
O=C(CSc1nc2ccccc2s1)N/N=C/c1ccccc1C(=O)O	-90*
O=C(CCSc1ccccc1)N1CCCC1	-80*
CCn1cc(C(=O)NC(=S)Nc2ccccc2[N+](=O)[O-])cn1	-94*
CCCc1ccc(-c2cc(C(=O)NCCc3ccc(S(N)(=O)=O)cc3)c3ccccc3n2)cc1	-115*
Nc1nccc(/C=C/c2c(F)cccc2Cl)n1	-103*
CCCc1c(C(=O)N/N=C/C(C)=C/c2ccccc2)nnn1-c1nonc1N	-67*
O=C(NC1=NCCS1)c1cccc(Br)c1	-75*
COc1ccc(-c2ccc(SCC(=O)Nc3nnc(C)s3)nn2)cc1	-87*
O=C(Nc1ccc(Cl)cc1Cl)c1csc(-c2cccnc2)n1	-72*
SMILES	aSyn UTR act
Cc1cccc2cc(/C=N/Nc3ccc(C(=O)O)cc3)c(Cl)nc12	-197*
CCOc1ccc(/C=C/C(=O)c2ccccc2)cc1	-179*
O=c1cc(CNc2cc(C(F)(F)F)cc(C(F)(F)F)c2)nc2sccn12	65
N#C/C(=C\c1cn(Cc2cccc(F)c2)c2ccccc12)C(=O)NCc1ccco1	65
Cc1cc(C)c2nc(N3CCN(C(=O)c4ccco4)CC3)sc2c1	-115*
C/C(=N\Nc1ccc([N+](=O)[O-])cc1)c1ccc(N)cc1	-101*
O=C1CCCC/C1=C/Nc1ccc2c(c1)OCO2	-139*
O=S(=O)(Nc1ccc(-c2nc3cccnc3s2)cc1)c1ccc(Cl)s1	-121*
CCOc1ccc(-n2c(C)cc(C(=O)CCl)c2C)cc1	111
CCCC(=O)Nc1ccc(C#Cc2ccccc2)cc1	-68*
COc1cc(C=O)ccc1OCCOc1ccccc1[N+](=O)[O-]	-103*
CN=c1scc(-c2cccs2)n1/N=C/c1ccccc1O	103
CCOc1ccc2nc(NC(=O)NC3CCCCC3)sc2c1	-72*
O=[N+]([O-])c1cccc(NC(=S)Nc2nc(-c3ccc(Cl)cc3Cl)cs2)c1	73
C/C(=N\Nc1ccccc1C(=O)O)c1ccncc1	-132*
Cc1cccc(NC(=O)c2ccc([N+](=O)[O-])s2)n1	-88*
CC(C)c1ccc(NC(=O)N2CCc3ccccc3C2)cc1	-261*
CCCNC(=O)Cn1cnc2sc(C(=O)Nc3ccc4c(c3)OCO4)c(C)c2c1=O	-63*
Cn1cccc1C(=O)OCC(=O)Nc1ccc2c(c1)CCC2	-138*
O=C(COc1ccccc1)Nc1ccc(Cl)cc1Cl	-154*
O=C(NC(=S)Nc1ccc2c(c1)OCO2)c1ccc(Cl)cc1	-143*
O=C(Nc1cccc2cccnc12)c1ccc(Br)o1	-97*
CCCCOc1ccc(-c2ncc([N+](=O)[O-])cn2)cc1	-133*
COC(=O)c1cc(-c2c(C)nn(-c3ccccc3)c2C)n[nH]1	-87*
COc1ccc(CNC(=O)Cc2cccs2)cc1	-70*
SMILES	aSyn UTR act
COc1cccc2cc(-c3nc4ccccc4o3)c(=O)oc12	-169*
Cc1ccc(C(=O)N/C(=C\c2ccc(-c3ccc(Br)cc3)o2)C(=O)NCCCN(C)C)cc1	100
CC(=O)Nc1ccc2nc(-c3cccs3)[nH]c2c1	-110*
CCCOc1ccc(/C(O)=C2/C(=O)C(=O)N(CCCn3ccnc3)C2c2ccc(C)o2)cc1 (stereo not drawn)	-76*
CCCC(=O)Nc1ccc(-c2nc3ncccc3o2)cc1	-181*
CCOc1cc(-c2nc3ccccc3s2)ccc1O	-98*
CCOC(=O)c1sc(=NC(=O)COc2ccccc2)n(C)c1C	-90*
O=C(NCc1cccs1)c1cc(-c2cccs2)on1	-169*
c1ccc(-c2nnc(-c3ccccc3)o2)cc1	-96*
Cc1oc2c(c1C(=O)NCc1cccnc1)C(=O)c1ccccc1C2=O	107
O=C(Nc1cc(Cl)ccc1-n1cncn1)c1ccc([N+](=O)[O-])o1	-70*
O=C1C2C3C=CC(C3)C2C(=O)N1c1ccc(-c2nc3ccccc3o2)cc1 (stereo not drawn)	-152*
Cc1cc(C)nc(Nc2nc3ccccc3o2)n1	-70*
CN(C)c1nc(-c2ccccn2)nnc1-c1ccccc1	79
CCOc1ccc(C(=O)COC(=O)c2cc([N+](=O)[O-])ccc2N2CCOCC2)cc1	-115*

Source: PubChem (Broad Institute)
